We go through 15 compounds from PubChem BioAssay (NCI).

Structures are written as SMILES. About 83,000 compounds went through this panel and 20% of them were active in at least one assay; those are over-represented in the sample as a whole.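 A percent growth of 40 corresponds to 60% growth inhibition; 0 means no net growth; -100 means all cells died. Active threshold: below 10.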 Unmarked numbers belong to inactive results. Active and inactive are the calls of the source.

Common to all, as to test: NCI-60 one-dose screen, 48 h (100 = growth as untreated, 0 = no growth, -100 = all killed)
What all share (conditions): 10 µM unless noted

Test [1] concerns T-47D breast.
For test [2], the system named is BT-549 breast.
For test [3], the system named is MDA-MB-435 melanoma.
The subject of test [4] is SW-620 colon.
Test [5] has as its system MCF7 breast.
The subject of test [6] is HCT-116 colon.
Test [7] deals with HCC-2998 colon.
For test [8], the system named is KM12 colon.

For `COc1ccc(Nc2ncc(Br)c(NCCCNC(=O)c3cccs3)n2)cc1`, the growth in test [1] is 46.2%; in test [2], 45.6%; in test [3], 59%; in test [4], 24.7%; in test [5], 42.9%; in test [6] it was 26.2%. Further, the growth in test [7] is 80.6%; in test [8], 20.6%.

Turning to `CC1CN(S(=O)(=O)c2oc(-c3ccc(Cl)cc3)nc2C#N)CC(C)O1` (stereo not given), the growth in test [1] is 27%; in test [2], 89%; in test [3], 86.4%; in test [4], -66.1% (active); in test [5] it was 55.2%; in test [6], -53.4% (active). Further, the growth was 105% in test [7] and 100% in test [8].

As for `Cc1cccc(/C=C/c2c(C(=O)/C=C/c3ccccc3)c(C)nc3ccccc23)c1`, the growth in test [1] was -4.51% (active); in test [2], 2.21% (active); in test [3], -66% (active); in test [4] it was -14% (active); in test [5], 3.87% (active); in test [6], -56.3% (active). In addition, the growth is -84.5% (active) in test [7] and -52.7% (active) in test [8].

For `Cn1cc(-c2csc(-c3c[nH]c4ccccc34)n2)c2cnccc21`, the growth in test [1] is -3.84% (active); in test [2], 78.7%; in test [3] it was -72.5% (active); in test [4] it was -48% (active); in test [5], 16.7%; in test [6], -59.7% (active). For the same compound, the growth in test [7] is 87%; in test [8] it was 22.8%.

Regarding `O=C(CN1C(=O)S/C(=C\c2ccccc2)C1=O)Nc1ncc(Cc2ccccc2Cl)s1`, the growth in test [1] was 88.1%; in test [2] it was 113%; in test [3], 93.6%; in test [4], 105%; in test [5], 92.7%; in test [6], 94.5%. The growth is 105% in test [7] and 102% in test [8].

`Cc1ccc(-c2nc(N3CCCNCC3)c3oc(-c4ccc(C)cc4)nc3n2)cc1`: the growth is -46% (active) in test [1]; 90.2% in test [2]; 70.8% in test [3]; -49.7% (active) in test [4]; -64.8% (active) in test [5]; 27.5% in test [6]. For the same compound, the results for the growth in test [7] and in test [8] were 40.9% and 11.3%, respectively.

Take `Cn1c(=O)c2nc(/C=C/c3ccccc3)c(=O)[nH]c2n(C)c1=S`: the growth is 104% in test [1]; 110% in test [2]; 103% in test [3]; 98.9% in test [4]; 93.9% in test [5]; 105% in test [6]. Further, the growth was 106% in test [7] and 104% in test [8].

`COC1=CC(c2ccc[nH]2)=N/C1=C\c1[nH]c(C)c(CC(=O)NCc2ccccc2)c1C`: the growth in test [1] was 15.1%; in test [2] it was 40.2%; in test [3], 15.9%; in test [4] it was 20.6%; in test [5], 11%; in test [6], 2.09% (active). Also, the growth in test [7] was 13.9%; in test [8] it was -46.1% (active).

Consider `S=c1sc2c(Cl)nc(-c3cccnc3)nc2n1-c1ccccc1`, for which the growth in test [1] was -14.5% (active); in test [2], 27.9%; in test [3], 41.2%; in test [4] it was 0.199% (active); in test [5], 3.63% (active); in test [6], 1.57% (active). Besides, the growth in test [7] was 39.6%; in test [8], 46.3%.

On to `CC(=O)N1N=C(c2ccc(C(F)(F)F)c(F)c2)CC1c1[nH]c(C)c(C(=O)NCC(F)(F)F)c1C` (stereo not given), for which the growth was 43.5% in test [1]; 89.9% in test [2]; 76.7% in test [3]; 94.3% in test [4]; 73.6% in test [5]; 34% in test [6]. Besides, the growth in test [7] was 72.1%; in test [8], 60.2%.

On to `O=S(=O)(NCCCNc1nccc(-c2c(-c3ccc(F)c(O)c3)nc3sccn23)n1)c1ccccc1`, for which the growth in test [1] was 64.8%; in test [2], 91.1%; in test [3], 29.3%; in test [4], 56.2%; in test [5], 58.5%; in test [6], 30.6%. Also, the growth is 78.2% in test [7] and 64.6% in test [8].

With `C=CCn1c(C)nc2ccc(Nc3nc(Nc4ccc5nc(C)n(CC=C)c5c4)c4ccccc4n3)cc21`, the growth in test [1] was -91% (active); in test [2], 72.1%; in test [3], -78% (active); in test [4] it was -80.5% (active); in test [5] it was -87.9% (active); in test [6] it was -97.8% (active). In addition, the values for the growth in test [7] and in test [8] were -52.7% (active) and -84.8% (active), respectively.

With `CN(C)c1ccc(C(=O)OCCCCCCl)cc1`, the growth was 82% in test [1]; 94.1% in test [2]; 96.6% in test [3]; 99.9% in test [4]; 95.1% in test [5]; 96.7% in test [6]. Besides, the growth in test [7] is 98.4%; in test [8], 97%.

As to `COc1cc(-c2nccc3[nH]c(-c4ccc5cc[nH]c5c4)nc23)cc(OC)c1OC`, the growth was 30.5% in test [1]; 18.4% in test [2]; 5.17% (active) in test [3]; -15.6% (active) in test [4]; 2.12% (active) in test [5]; 4.37% (active) in test [6]. Besides, the growth in test [7] is -19.2% (active); in test [8] it was 3.62% (active).

As for `CCN(CC)CC(O)COc1c(Br)c(Br)c(Br)c2c1OC(C)(C)C2` (stereo not given), the growth is 69.5% in test [1]; 95.6% in test [2]; 1.3% (active) in test [3]; -65.9% (active) in test [4]; 73.2% in test [5]; 45.5% in test [6]. For the same compound, the growth is 76% in test [7] and 53.8% in test [8].
